Several values for one entry are separate records, joined by “and”; a condition that tells them apart may be missing. Equal values may be shown once. The campaign covered roughly 5,500 compounds. About 2,000 (36%) were called active. About 18% were inconclusive and are not listed. No stated cut-off is given here; in the data, active means normalized growth mostly below about 0.91 (no sharp cut-off); inconclusive means no clear call, values can overlap the other calls; inactive means mostly above about 0.92. The list shows a part of the results.
Assay: chemical genetic growth profiling, strain panel (AID 1159580);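 further: tested at 20 µM; growth read once vehicle control cultures reached saturation at 30 °C; 1 = growth at the plate median or of vehicle wells; lower values mean less growth of the strain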
Conditions: S. cerevisiae deletion strains, growth OD

Measured: normalized growth

COc1ccc2c(c1)OCC(Cc1ccc(OC)c(O)c1)C2=O (configuration not stated)
active: locus YBR009C, strain hhf1, hits give low values 0.903 | locus YDR195W, strain ref2 1.23 [resistant] | locus YDR392W, strain spt3, hits give low values 0.449 | locus YDR502C, strain sam2, hits give low values 0.909 | locus YER155C, strain BEM2 (second series), hits give low values 0.757 | locus YGL078C, strain dbp3, hits give low values 0.92 | locus YGL240W, strain doc1, hits give low values 0.821 | locus YGL253W, strain hxk2, hits give low values 0.91 | locus YGR135W, strain pre9, hits give low values 0.868 | locus YHR142W, strain chs7, hits give low values 0.872 | locus YJL166W, strain qcr8, hits give low values 0.844
inactive: locus YAL013W, strain DEP1, hits give low values 0.955 | locus YAL021C, strain ccr4, hits give low values 0.993 | locus YAL026C, strain drs2, hits give low values 0.965 | locus YAL030W, strain snc1, hits give low values 0.953 | locus YBL061C, strain skt5, hits give low values 0.961 | locus YBR021W, strain FUR4, hits give low values 0.873 | locus YBR023C, strain chs3, hits give low values 0.929 | locus YBR171W, strain sec66, hits give low values 0.937 | locus YBR229C, strain ROT2, hits give low values 0.98 | locus YBR231C, strain swc5, hits give low values 0.968 | locus YBR279W, strain paf1, hits give low values 0.979 | locus YCL011C, strain gbp2, hits give low values 0.922 | locus YCL016C, strain dcc1, hits give low values 0.939 | locus YCL029C, strain bik1, hits give low values 0.952 | locus YCL061C, strain MRC1, hits give low values 0.933 | locus YCL069W, strain vba3, hits give low values 0.956 | locus YCR088W, strain abp1, hits give low values 0.963 | locus YDL005C, strain med2, hits give low values 0.959 | locus YDL035C, strain GPR1, hits give low values 0.972 | locus YDL040C, strain nat1, hits give low values 0.967 | locus YDL074C, strain BRE1, hits give low values 0.937 | locus YDL101C, strain DUN1, hits give low values 0.942 | locus YDL185W, strain tfp1, hits give low values 0.961 | locus YDL192W, strain arf1, hits give low values 0.958 | locus YDR001C, strain nth1, hits give low values 0.959 | locus YDR069C, strain doa4, hits give low values 1.01 | locus YDR101C, strain arx1, hits give low values 0.972 | locus YDR137W, strain rgp1, hits give low values 0.974 | locus YDR159W, strain sac3, hits give low values 0.867 | locus YDR162C, strain NBP2, hits give low values 0.982 | locus YDR297W, strain sur2, hits give low values 0.963 | locus YDR318W, strain mcm21, hits give low values 0.93 | locus YDR334W, strain swr1, hits give low values 0.977 | locus YDR335W, strain msn5, hits give low values 0.973 | locus YDR388W, hits give low values 0.967 | locus YEL003W, strain gim4, hits give low values 0.933 | locus YEL037C, strain rad23, hits give low values 0.964 | locus YEL061C, strain CIN8 (second series), hits give low values 0.968 | locus YEL061C, strain CIN8, hits give low values 0.978 | locus YER015W, strain faa2, hits give low values 0.961 | locus YER016W, strain bim1, hits give low values 0.965 | locus YER110C, hits give low values 0.931 | locus YER111C, strain swi4, hits give low values 0.962 | locus YER155C, strain BEM2, hits give low values 0.963 | locus YER167W, strain BCK2, hits give low values 0.981 | locus YFR010W, strain ubp6, hits give low values 0.989 | locus YGL086W, strain mad1, hits give low values 0.934 | locus YGL167C, strain pmr1, hits give low values 0.939 | locus YGL173C, strain kem1, hits give low values 0.924 | locus YGL227W, strain vid30, hits give low values 0.964 | locus YGL248W, strain PDE1, hits give low values 0.9 | locus YGR078C, strain PAC10, hits give low values 0.914 | locus YGR252W, strain gcn5, hits give low values 0.78 | locus YHR013C, strain ard1, hits give low values 0.956 | locus YHR027C, strain rpn1, hits give low values 0.944 | locus YHR030C, strain SLT2, hits give low values 0.978 | locus YHR079C, strain IRE1 (second series), hits give low values 0.964 | locus YHR079C, strain IRE1, hits give low values 0.983 | locus YHR094C, strain hxt1, hits give low values 0.969 | locus YHR129C, strain ARP1, hits give low values 0.966 | locus YHR200W, strain rpn10, hits give low values 0.975 | locus YIL066C, strain RNR3, hits give low values 0.975 | locus YIL073C, strain SPO22, hits give low values 0.881 | locus YIL125W, strain kgd1, hits give low values 0.969 | locus YIR030C, strain dcg1, hits give low values 0.942 | locus YJL092W, strain hpr5, hits give low values 0.968 | locus YJL095W, strain BCK1 (second series), hits give low values 0.94 | locus YJL095W, strain BCK1, hits give low values 0.903 and 1 | locus YJL115W, strain asf1, hits give low values 0.969 | locus YJL129C, strain trk1, hits give low values 0.886 | locus YJL134W, strain LCB3, hits give low values 0.981 | locus YJL154C, strain vps35, hits give low values 0.964 | locus YJL164C, strain tpk1, hits give low values 0.933 | locus YJL168C, strain set2, hits give low values 0.958 | locus YJL187C, strain SWE1 (second series), hits give low values 0.926 | locus YJL187C, strain SWE1, hits give low values 0.983

Reference: PubChem BioAssay AID1159580 (chemical genetic matrix, 2015)
